# Test results as given in PubChem BioAssay (EPA / NIEHS).
# Inconclusive results are not listed. The source made the active and inactive calls. The calls were made as follows: active = hit-call score of the fitted dose curve at least 0.9, where 1 is the maximum; inconclusive = response in the unintended direction; inactive = score below 0.9.
# Columns and labels:
# [1] = system: guinea pig Leukotriene B4 Receptor (LTB4), gene 100379538; assay: NVS_GPCR_gLTB4: NovaScreen (NVS) G Protein-Coupled Receptor Assay for guinea pig Leukotriene B4 Receptor (LTB4) (AID 2283247)
# Outline: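 Radioligand displacement on guinea pig spleen membranes, filter-based scintillation counting 2 h after dosing. Primary duplicate single point at 25 uM; hits over threshold (e.g. 30% inhibition) run in concentration-response up to 50 uM, DMSO baseline.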
# [2] = system: guinea pig Muscarinic, Peripheral (Mperiperal) Receptor, Non-selective Binding, gene 100379235; assay: NVS_GPCR_gMPeripheral_NonSelective: NovaScreen (NVS) G Protein-Coupled Receptor Assay for guinea pig Muscarinic, Peripheral (Mperiperal) Receptor, Non-selective Binding (AID 2283250)
# Outline: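 Guinea pig bladder membranes, radioligand binding read 1 h after dosing by filter scintillation counting; loss of signal vs DMSO. Primary duplicate screen at 25 uM, then concentration-response up to 50 uM.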
# [3] = biological target: guinea pig Opioid, Kappa 1 Receptor (OpiateK), OPRK1 (gene 100135587) (UniProt P41144); assay: NVS_GPCR_gOpiateK: NovaScreen (NVS) G Protein-Coupled Receptor Assay for guinea pig Opioid, Kappa 1 Receptor (OpiateK) (AID 2283252);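 also: radioligand displacement from kappa opioid receptor in guinea pig cerebellar membranes; active means reduced radioligand binding relative to DMSO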
# Outline: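 Guinea pig cerebellar membranes, radioligand displacement with filter-based scintillation counting, 2 h after dosing. Primary screen single concentration 25 uM in duplicate; actives retested in concentration series; loss of binding fitted versus DMSO.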
# [4] = biological target: human Adenosine A1 Receptor (AdoRA1), ADORA1 (gene 134) (UniProt P30542); assay: NVS_GPCR_hAdoRA1: NovaScreen (NVS) G Protein-Coupled Receptor Assay for human Adenosine A1 Receptor (AdoRA1) (AID 2283254)
# Outline: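 Membranes from human cortical tissue were incubated with radioligand and test chemical for 1 hour, then filtered and counted. Activity was taken as signal loss relative to DMSO, screened at 25 uM in duplicate before concentration-response follow-up.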
# [5] = biological target: human Adenosine A2a Receptor (AdoRA2a), ADORA2A (gene 135) (UniProt P29274); assay: NVS_GPCR_hAdoRA2a: NovaScreen (NVS) G Protein-Coupled Receptor Assay for human Adenosine A2a Receptor (AdoRA2a) (AID 2283256)
# Outline: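 Radioligand displacement on HEK293-derived membrane protein, cell-free; filter-based scintillation counting 1.5 hours after dosing, loss of signal vs DMSO. Single-point duplicate screen at 25 uM, actives retested in concentration series.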
# [6] = biological target: Type-1 angiotensin II receptor (Homo sapiens) (UniProt P30556); assay: NVS_GPCR_hAT1: NovaScreen (NVS) G Protein-Coupled Receptor Assay for human Angiotensin II receptor type 1 (AT1) (AID 2283263)
# Outline: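 Membranes from KAN-TS cells; radioligand competitive displacement, 3 h, filtration and scintillation counting. Single-point duplicate screen at 25 uM, then concentration-response up to 50 uM for hits; loss of signal fitted versus DMSO.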
# [7] = biological target: guinea pig Leukotriene D4 Receptor (LTD4), CYSLTR1 (gene 100135514) (UniProt Q2NNR5); assay: NVS_GPCR_gLTD4: NovaScreen (NVS) G Protein-Coupled Receptor Assay for guinea pig Leukotriene D4 Receptor (LTD4) (AID 2283248)
# Outline: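 Radioligand displacement on guinea pig lung membranes, 1 h incubation, filtration and scintillation counting; DMSO as negative control. Duplicate 25 uM primary screen, then singleton concentration-response up to 50 uM.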
# [8] = biological target: human Serotonin, 5-Hydroxytryptamine Receptor 6 (5HT6), HTR6 (gene 3362) (UniProt P50406); assay: NVS_GPCR_h5HT6: NovaScreen (NVS) G Protein-Coupled Receptor Assay for human Serotonin, 5-Hydroxytryptamine Receptor 6 (5HT6) (AID 2283253)
# Outline: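 Radioligand binding to 5HT6 in HEK293-derived membranes, cell-free, 1 h after dosing; bound ligand measured by filter-based scintillation counting. Primary screen in duplicate at 25 uM; actives retested in concentration series.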
# [9] = biological target: human Serotonin, 5-Hydroxytryptamine Receptor 7 (5HT7), HTR7 (gene 3363) (UniProt P34969); assay: NVS_GPCR_h5HT7: NovaScreen (NVS) G Protein-Coupled Receptor Assay for human Serotonin, 5-Hydroxytryptamine Receptor 7 (5HT7) (AID 2283255);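 also: hits reduce specific radioligand binding relative to DMSO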
# Outline: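 Radioligand displacement on membranes from CHO cells expressing human 5HT7, 1 h incubation, filter-based scintillation counting. Primary screen used a single 25 uM concentration in duplicate; actives were followed up in concentration series.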
# [10] = biological target: human Adrenergic, Beta 1 Receptor (Adrb1), ADRB1 (gene 153) (UniProt P08588); assay: NVS_GPCR_hAdrb1: NovaScreen (NVS) G Protein-Coupled Receptor Assay for human Adrenergic, Beta 1 Receptor (Adrb1) (AID 2283258)
# Outline: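 Cell-free radioligand displacement on receptor from human neuroepithelioma cells; 2 h after dosing, filter-based scintillation counting. Primary screen in duplicate at 25 uM, actives retested in concentration series; loss of signal vs DMSO baseline.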
# [11] = biological target: human Adrenergic, Alpha 2A Receptor (Adra2A), ADRA2A (gene 150) (UniProt P08913); assay: NVS_GPCR_hAdra2A: NovaScreen (NVS) G Protein-Coupled Receptor Assay for human Adrenergic, Alpha 2A Receptor (Adra2A) (AID 2283257)
# Outline: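 Radioligand filter-binding was run on HT29-derived membranes, cell-free, read by scintillation counting 1 h after dosing. Primary screening was in duplicate at 25 uM, with concentration series in follow-up. Loss of signal versus DMSO indicates displacement.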
# [12] = biological target: human Adrenergic, Alpha 2c Receptor (Adra2C), ADRA2C (gene 152) (UniProt P18825); assay: NVS_GPCR_hAdra2C: NovaScreen (NVS) G Protein-Coupled Receptor Assay for human Adrenergic, Alpha 2c Receptor (Adra2C) (AID 2283259)
# Outline: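 Radioligand binding on Sf9-expressed receptor membranes, 1 h after chemical dosing, filter-based scintillation read-out. Loss of binding fitted positively versus DMSO; primary duplicate screen at 25 uM, actives retested in concentration series.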
# [13] = system: bovine Histamine 1 Receptor (H1), gene 281231; assay: NVS_GPCR_bH1: NovaScreen (NVS) G Protein-Coupled Receptor Assay for bovine Histamine 1 Receptor (H1) (AID 2283246)
# Outline: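 Radioligand displacement on bovine cerebellar membranes, 1 h after dosing, filter-based scintillation read-out; loss of signal vs DMSO. Duplicate single-concentration screen at 25 uM, then concentration-response up to 50 uM for hits.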
# [14] = biological target: human Serotonin, 5-Hydroxytryptamine Receptor 2A (5HT2A), HTR2A (gene 3356) (UniProt P28223); assay: NVS_GPCR_h5HT2A: NovaScreen (NVS) G Protein-Coupled Receptor Assay for human Serotonin, 5-Hydroxytryptamine Receptor 2A (5HT2A) (AID 2283249)
# Outline: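 Human cortex membranes, cell-free radioligand binding; filter-based scintillation read 1.5 h after dosing. Duplicate screen at 25 uM first; displacement of specific binding (loss of signal) versus DMSO.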
# [15] = biological target: human Serotonin, 5-Hydroxytryptamine Receptor 5A (5HT5A), HTR5A (gene 3361) (UniProt P47898); assay: NVS_GPCR_h5HT5A: NovaScreen (NVS) G Protein-Coupled Receptor Assay for human Serotonin, 5-Hydroxytryptamine Receptor 5A (5HT5A) (AID 2283251)
# Outline: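 Cell-free radioligand displacement binding on HEK293-derived membrane protein, 1 h incubation, filter-based scintillation counting. Primary screen in duplicate at 25 uM, actives followed in concentration series; loss of signal fitted versus DMSO.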
# [16] = biological target: human Dopamine Receptor D2 (DRD2), DRD2 (gene 1813) (UniProt P14416); assay: NVS_GPCR_hDRD2s: NovaScreen (NVS) G Protein-Coupled Receptor Assay for human Dopamine Receptor D2 (DRD2) (AID 2283266)
# Outline: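 Radioligand displacement used human DRD2 membranes extracted from CHO cells and was read by filter-based scintillation counting after 1.5 hours. Primary screening was in duplicate at 25 uM. Loss of signal versus DMSO was fitted, with concentration series in follow-up.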
# [17] = biological target: human Adrenergic, Beta 3 Receptor (Adrb3), ADRB3 (gene 155) (UniProt P13945); assay: NVS_GPCR_hAdrb3: NovaScreen (NVS) G Protein-Coupled Receptor Assay for human Adrenergic, Beta 3 Receptor (Adrb3) (AID 2283262)
# Outline: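 Membranes from SK-N-MC cells pretreated with isoproterenol and 8-bromo-cAMP were used in a radioligand competitive displacement binding assay. Binding was read by filter-based scintillation counting 1 hour after dosing. Primary screening was in duplicate at 25 uM, with concentration series in follow-up.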
# [18] = biological target: human Dopamine Receptor D4.4 (DRD4.4), DRD4 (gene 1815) (UniProt P21917); assay: NVS_GPCR_hDRD4.4: NovaScreen (NVS) G Protein-Coupled Receptor Assay for human Dopamine Receptor D4.4 (DRD4.4) (AID 2283264)
# Outline: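 Radioligand displacement on human DRD4.4 from CHO-derived membranes, 1 hour incubation, bound counts read by filtration and scintillation. Primary screen in duplicate at 25 uM; actives followed up in concentration series.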
# [19] = biological target: Beta-2 adrenergic receptor (Homo sapiens) (UniProt P07550); assay: NVS_GPCR_hAdrb2: NovaScreen (NVS) G Protein-Coupled Receptor Assay for human Adrenergic, Beta 2 Receptor (Adrb2) (AID 2283261)
# Outline: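 Filter-based radioligand binding using receptor prepared from CHO cells, 1 h incubation, scintillation counting. Primary screen in duplicate at 25 uM, actives retested in concentration series; loss of binding relative to DMSO.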
# [20] = biological target: human Endothelin Receptor Type A (ETA), EDNRA (gene 1909) (UniProt P25101); assay: NVS_GPCR_hETA: NovaScreen (NVS) G Protein-Coupled Receptor Assay for human Endothelin Receptor Type A (ETA) (AID 2283265)
# Outline: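 Cell-free radioligand displacement using SH-SY5Y-derived protein, 3 h incubation, filter-based scintillation counting. Primary screen in duplicate at 25 uM; actives then run in concentration-response up to 50 uM; loss of binding fitted versus DMSO.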
# Sequence of human Adrenergic, Alpha 2A Receptor (Adra2A), ADRA2A (gene 150) (P08913 whole entry, looked up): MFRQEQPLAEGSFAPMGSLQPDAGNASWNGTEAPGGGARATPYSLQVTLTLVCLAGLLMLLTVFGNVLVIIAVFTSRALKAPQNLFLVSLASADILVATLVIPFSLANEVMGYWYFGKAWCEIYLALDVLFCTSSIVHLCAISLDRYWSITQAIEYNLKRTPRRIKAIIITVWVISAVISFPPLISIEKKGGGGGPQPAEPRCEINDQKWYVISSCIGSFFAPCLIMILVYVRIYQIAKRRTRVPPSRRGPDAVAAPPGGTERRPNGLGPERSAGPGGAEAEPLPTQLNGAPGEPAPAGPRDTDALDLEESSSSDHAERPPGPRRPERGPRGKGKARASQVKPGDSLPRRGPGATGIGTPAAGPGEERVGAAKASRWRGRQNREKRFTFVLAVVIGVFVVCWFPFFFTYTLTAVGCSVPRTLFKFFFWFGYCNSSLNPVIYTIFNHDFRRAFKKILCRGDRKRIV
# Sequence of human Dopamine Receptor D2 (DRD2), DRD2 (gene 1813) (P14416 whole entry, looked up): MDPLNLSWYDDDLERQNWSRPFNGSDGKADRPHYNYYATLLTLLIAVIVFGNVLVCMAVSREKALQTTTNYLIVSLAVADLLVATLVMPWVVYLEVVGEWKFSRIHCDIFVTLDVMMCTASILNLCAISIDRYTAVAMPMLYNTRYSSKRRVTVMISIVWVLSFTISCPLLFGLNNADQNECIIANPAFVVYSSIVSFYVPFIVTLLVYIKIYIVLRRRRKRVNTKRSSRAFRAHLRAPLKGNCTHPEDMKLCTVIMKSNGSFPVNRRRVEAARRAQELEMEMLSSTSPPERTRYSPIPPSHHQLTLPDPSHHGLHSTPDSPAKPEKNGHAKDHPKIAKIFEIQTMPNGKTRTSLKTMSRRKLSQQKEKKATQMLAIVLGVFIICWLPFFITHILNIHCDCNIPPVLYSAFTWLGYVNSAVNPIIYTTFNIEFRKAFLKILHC
# Sequence of human Serotonin, 5-Hydroxytryptamine Receptor 7 (5HT7), HTR7 (gene 3363) (P34969 whole entry, looked up): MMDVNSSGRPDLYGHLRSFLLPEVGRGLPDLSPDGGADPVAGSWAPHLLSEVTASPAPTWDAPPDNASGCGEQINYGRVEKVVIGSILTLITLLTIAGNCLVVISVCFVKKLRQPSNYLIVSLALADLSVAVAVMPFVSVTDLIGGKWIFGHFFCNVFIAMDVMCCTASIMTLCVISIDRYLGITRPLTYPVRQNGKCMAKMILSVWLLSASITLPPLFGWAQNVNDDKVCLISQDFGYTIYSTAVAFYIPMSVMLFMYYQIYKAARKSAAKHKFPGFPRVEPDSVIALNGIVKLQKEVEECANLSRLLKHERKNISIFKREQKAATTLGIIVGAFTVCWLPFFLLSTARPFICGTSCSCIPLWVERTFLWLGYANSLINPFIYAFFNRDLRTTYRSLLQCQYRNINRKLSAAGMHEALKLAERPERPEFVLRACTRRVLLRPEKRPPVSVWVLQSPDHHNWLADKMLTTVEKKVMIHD
# Sequence of human Serotonin, 5-Hydroxytryptamine Receptor 6 (5HT6), HTR6 (gene 3362) (P50406 whole entry, looked up): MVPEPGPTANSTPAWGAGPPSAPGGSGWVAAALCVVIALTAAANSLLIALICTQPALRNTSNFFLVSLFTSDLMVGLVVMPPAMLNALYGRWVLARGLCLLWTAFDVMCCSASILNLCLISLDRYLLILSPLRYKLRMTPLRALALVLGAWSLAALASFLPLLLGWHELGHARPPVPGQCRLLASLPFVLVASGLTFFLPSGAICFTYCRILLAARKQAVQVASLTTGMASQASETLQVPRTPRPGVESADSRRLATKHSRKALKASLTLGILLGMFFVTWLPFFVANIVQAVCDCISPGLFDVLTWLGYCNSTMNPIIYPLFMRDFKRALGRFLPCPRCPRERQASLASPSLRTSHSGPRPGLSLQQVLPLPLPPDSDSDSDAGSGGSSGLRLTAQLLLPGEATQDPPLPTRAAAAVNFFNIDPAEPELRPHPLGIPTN
# Sequence of human Dopamine Receptor D4.4 (DRD4.4), DRD4 (gene 1815) (P21917 whole entry, looked up): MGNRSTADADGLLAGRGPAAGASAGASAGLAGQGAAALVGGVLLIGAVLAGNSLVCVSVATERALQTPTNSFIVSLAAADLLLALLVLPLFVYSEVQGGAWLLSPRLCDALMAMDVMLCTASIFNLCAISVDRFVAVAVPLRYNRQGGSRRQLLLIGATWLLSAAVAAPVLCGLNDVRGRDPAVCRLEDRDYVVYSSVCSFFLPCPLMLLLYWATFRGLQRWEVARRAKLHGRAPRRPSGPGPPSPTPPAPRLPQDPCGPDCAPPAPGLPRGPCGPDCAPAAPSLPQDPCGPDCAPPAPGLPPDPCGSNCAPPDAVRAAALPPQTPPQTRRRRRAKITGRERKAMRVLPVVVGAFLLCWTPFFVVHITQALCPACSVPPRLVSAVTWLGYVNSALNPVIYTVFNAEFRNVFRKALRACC
# Sequence of guinea pig Leukotriene D4 Receptor (LTD4), CYSLTR1 (gene 100135514) (Q2NNR5 whole entry, looked up): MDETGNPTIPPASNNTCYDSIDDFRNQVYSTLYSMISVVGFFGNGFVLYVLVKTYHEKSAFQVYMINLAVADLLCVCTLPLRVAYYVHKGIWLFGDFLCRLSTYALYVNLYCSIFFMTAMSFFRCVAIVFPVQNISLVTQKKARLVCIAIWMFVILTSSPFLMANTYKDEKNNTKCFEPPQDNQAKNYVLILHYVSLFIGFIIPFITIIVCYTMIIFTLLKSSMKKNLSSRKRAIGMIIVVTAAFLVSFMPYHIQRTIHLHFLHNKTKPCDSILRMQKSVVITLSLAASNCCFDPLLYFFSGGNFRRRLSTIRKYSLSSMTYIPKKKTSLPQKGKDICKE
# Sequence of human Adenosine A1 Receptor (AdoRA1), ADORA1 (gene 134) (P30542 whole entry, looked up): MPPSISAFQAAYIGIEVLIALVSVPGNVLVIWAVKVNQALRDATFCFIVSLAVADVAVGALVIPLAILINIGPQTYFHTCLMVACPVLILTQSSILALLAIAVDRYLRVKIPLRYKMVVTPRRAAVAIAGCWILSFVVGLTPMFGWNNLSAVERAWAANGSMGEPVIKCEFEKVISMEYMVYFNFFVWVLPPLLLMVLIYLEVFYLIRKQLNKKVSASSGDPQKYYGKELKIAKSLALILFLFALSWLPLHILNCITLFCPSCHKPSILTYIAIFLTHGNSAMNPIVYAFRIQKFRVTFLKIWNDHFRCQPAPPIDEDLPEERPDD
# Sequence of guinea pig Opioid, Kappa 1 Receptor (OpiateK), OPRK1 (gene 100135587) (P41144 whole entry, looked up): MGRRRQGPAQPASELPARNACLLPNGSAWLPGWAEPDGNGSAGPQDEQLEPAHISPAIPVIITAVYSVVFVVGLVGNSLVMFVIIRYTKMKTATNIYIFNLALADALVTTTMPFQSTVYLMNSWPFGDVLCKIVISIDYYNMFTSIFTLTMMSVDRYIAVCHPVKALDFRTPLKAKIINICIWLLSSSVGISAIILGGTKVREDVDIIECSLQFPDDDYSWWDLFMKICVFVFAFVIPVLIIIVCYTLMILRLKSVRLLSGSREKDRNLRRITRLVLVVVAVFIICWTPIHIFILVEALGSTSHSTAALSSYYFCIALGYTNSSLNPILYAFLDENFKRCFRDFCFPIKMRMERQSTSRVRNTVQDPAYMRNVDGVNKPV
# Sequence of human Adenosine A2a Receptor (AdoRA2a), ADORA2A (gene 135) (P29274 whole entry, looked up): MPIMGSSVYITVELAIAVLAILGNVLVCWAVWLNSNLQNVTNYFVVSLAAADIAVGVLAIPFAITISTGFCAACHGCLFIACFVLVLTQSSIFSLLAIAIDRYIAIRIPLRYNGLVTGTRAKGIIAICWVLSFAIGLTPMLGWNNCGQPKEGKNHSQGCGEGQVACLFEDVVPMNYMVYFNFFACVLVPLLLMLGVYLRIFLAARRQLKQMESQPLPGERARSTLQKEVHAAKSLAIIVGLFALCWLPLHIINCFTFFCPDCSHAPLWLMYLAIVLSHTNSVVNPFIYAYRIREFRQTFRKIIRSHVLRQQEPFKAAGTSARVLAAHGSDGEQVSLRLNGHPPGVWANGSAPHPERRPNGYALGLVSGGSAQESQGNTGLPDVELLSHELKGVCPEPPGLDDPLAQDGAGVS
# Sequence of human Adrenergic, Beta 1 Receptor (Adrb1), ADRB1 (gene 153) (P08588 whole entry, looked up): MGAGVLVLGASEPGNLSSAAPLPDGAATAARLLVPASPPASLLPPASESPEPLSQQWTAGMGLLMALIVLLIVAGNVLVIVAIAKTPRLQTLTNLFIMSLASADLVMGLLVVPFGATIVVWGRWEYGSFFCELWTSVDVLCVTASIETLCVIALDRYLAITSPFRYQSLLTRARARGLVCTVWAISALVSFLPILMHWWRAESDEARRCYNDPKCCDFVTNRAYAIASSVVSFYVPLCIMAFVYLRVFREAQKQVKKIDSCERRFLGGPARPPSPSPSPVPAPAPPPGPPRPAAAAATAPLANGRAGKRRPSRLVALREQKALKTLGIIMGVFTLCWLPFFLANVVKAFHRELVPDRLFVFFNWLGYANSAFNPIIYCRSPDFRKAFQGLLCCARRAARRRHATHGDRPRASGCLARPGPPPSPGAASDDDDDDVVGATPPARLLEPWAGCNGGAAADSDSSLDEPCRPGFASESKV
# Sequence of human Adrenergic, Alpha 2c Receptor (Adra2C), ADRA2C (gene 152) (P18825 whole entry, looked up): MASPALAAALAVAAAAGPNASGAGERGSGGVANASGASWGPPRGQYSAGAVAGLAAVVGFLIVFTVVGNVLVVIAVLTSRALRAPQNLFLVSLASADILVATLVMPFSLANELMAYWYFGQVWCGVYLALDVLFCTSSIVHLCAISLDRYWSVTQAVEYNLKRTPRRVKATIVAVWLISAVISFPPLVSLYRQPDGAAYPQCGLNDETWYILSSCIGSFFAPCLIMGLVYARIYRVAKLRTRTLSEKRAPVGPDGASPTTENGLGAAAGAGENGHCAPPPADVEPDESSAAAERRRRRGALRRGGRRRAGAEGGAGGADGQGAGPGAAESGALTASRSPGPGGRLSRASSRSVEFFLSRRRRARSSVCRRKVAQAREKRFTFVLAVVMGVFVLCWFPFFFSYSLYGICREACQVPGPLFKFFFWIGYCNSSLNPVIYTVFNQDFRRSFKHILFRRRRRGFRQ
smiles,measurement,setting,value
Cc1nccn1-c1ccc(Sc2cccc(C3(C(N)=O)CCOCC3)c2)cc1,AC50,[1],8.42 µM (active)
same,AC50,[2],25 µM (active)
same,AC50,[3],2.06 µM (active)
same,outcome,[4],inactive
same,AC50,[5],4.51 µM (active)
same,outcome,[6],inactive
OCc1c[nH]c2ccccc12,outcome,[5],inactive
CCN(CC)C(=S)SSC(=S)N(CC)CC,AC50,[7],1.24 µM (active)
same,outcome,[3],inactive
same,AC50,[8],8.33 µM (active)
same,AC50,[9],13.5 µM (active)
same,AC50,[10],2.55 µM (active)
same,outcome,[6],inactive
CCCOc1ccc(S(=O)(=O)N2CCN(CC)CC2)cc1-c1nc2c(CC)n(Cc3ccccn3)nc2c(=O)[nH]1,outcome,[3],inactive
same,AC50,[4],6.54 µM (active)
O=C(O)c1ccc2c(c1)nc(C(=O)NC1CCN(C3CC3)CC1)n2Cc1cc(-c2ccc(Cl)s2)on1,AC50,[11],0.308 µM (active)
same,outcome,[12],inactive
CCCCCCCCCC,outcome,[13],inactive
same,outcome,[14],inactive
same,outcome,[2],inactive
same,outcome,[15],inactive
same,outcome,[8],inactive
same,outcome,[4],inactive
same,outcome,[9],inactive
same,outcome,[5],inactive
same,outcome,[10],inactive
same,outcome,[12],inactive
same,outcome,[16],inactive
OCC(CO)(CO)CO,outcome,[13],inactive
same,outcome,[17],inactive
CCCCCCCCCCCCCCCCOS(=O)(=O)O,AC50,[7],4.26 µM (active)
same,AC50,[15],20.6 µM (active)
same,AC50,[9],15.6 µM (active)
same,AC50,[10],3.47 µM (active)
same,AC50,[12],3.6 µM (active)
same,AC50,[18],12.5 µM (active)
same,outcome,[16],inactive
COCc1nnc(-c2ccc[n+]([O-])c2)n1-c1c(Cl)c(Cl)cc2[nH]c(=O)c(=O)[nH]c12,outcome,[1],inactive
same,outcome,[7],inactive
same,outcome,[8],inactive
same,AC50,[4],32.2 µM (active)
same,outcome,[5],inactive
CC(C)CCCCCCOC(=O)C1CCCCC1C(=O)OCCCCCCC(C)C (stereo unspecified),outcome,[19],inactive
Cc1ncc([C@@H](CCCCCCc2ccc3c(n2)NCCC3)CC(=O)O)cn1,AC50,[11],13.7 µM (active)
same,AC50,[12],16.2 µM (active)
O=C(NO)C1(NS(=O)(=O)c2ccc(Oc3ccc(F)cc3)cc2)CCOCC1,AC50,[1],7.03 µM (active)
same,AC50,[11],25 µM (active)
same,AC50,[18],25 µM (active)
OC(CCl)CCl,AC50,[11],25 µM (active)
CC[C@H](C)C(=O)O[C@H]1C[C@H](O)C=C2C=C[C@H](C)[C@H](CC[C@@H](O)C[C@@H](O)CC(=O)O)[C@H]21,AC50,[1],0.328 µM (active)
same,outcome,[20],inactive
CCCCCCCC/C=C\CCCCCCCC(=O)OC[C@@H](O)[C@H]1OC[C@H](O)[C@H]1O,AC50,[10],43.1 µM (active)
NNC(=O)c1ccncc1,outcome,[11],inactive
O=c1[nH]cnc2c1ncn2[C@H]1CC[C@@H](CO)O1,outcome,[18],inactive
same,AC50,[16],32.7 µM (active)
CC(C)c1nnc2ccc(-c3ocnc3-c3cc(F)ccc3F)cn12,outcome,[7],inactive
